Structures are written as SMILES.

Consider seven molecules from ChEMBL document CHEMBL1961873, “Compounds: GSK PKIS; Assays: Nanosyn kinase panel” (2012).

Assay [1] deals with T1, Tyrosine-protein kinase receptor TYRO3 (Homo sapiens) (UniProt Q06418).
T1 sequence (whole entry): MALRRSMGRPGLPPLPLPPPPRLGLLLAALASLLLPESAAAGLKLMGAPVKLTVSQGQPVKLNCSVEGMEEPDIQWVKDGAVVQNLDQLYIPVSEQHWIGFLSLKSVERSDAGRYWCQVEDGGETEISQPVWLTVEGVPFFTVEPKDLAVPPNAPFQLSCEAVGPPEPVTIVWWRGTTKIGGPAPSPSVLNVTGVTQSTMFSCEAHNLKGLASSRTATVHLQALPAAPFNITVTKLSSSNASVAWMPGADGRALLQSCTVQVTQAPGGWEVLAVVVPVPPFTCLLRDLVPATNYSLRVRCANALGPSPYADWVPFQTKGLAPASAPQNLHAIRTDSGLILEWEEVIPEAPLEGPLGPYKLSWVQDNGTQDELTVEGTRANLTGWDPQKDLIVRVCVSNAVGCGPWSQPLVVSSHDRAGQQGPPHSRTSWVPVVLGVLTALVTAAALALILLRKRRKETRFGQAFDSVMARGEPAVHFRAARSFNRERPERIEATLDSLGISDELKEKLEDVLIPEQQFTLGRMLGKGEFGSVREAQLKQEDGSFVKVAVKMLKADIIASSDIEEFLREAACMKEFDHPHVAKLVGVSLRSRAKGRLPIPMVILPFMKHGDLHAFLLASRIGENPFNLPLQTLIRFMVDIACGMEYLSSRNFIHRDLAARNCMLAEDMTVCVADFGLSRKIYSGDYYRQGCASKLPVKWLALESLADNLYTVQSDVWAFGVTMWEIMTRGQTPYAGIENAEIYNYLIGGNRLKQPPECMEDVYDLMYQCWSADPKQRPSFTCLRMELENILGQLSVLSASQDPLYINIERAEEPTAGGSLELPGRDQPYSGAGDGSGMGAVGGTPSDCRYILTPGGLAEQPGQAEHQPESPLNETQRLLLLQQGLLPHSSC
Conditions: at 1 µM.

Assay [2] addresses Tyrosine-protein kinase Yes (Homo sapiens) (UniProt P07947). The note with it: at 0.1 µM.
Assay [3] has the same target. Conditions: at 1 µM.
Assay [4] addresses T2, Tyrosine-protein kinase ZAP-70 (Homo sapiens) (UniProt P43403).
T2 sequence (whole entry): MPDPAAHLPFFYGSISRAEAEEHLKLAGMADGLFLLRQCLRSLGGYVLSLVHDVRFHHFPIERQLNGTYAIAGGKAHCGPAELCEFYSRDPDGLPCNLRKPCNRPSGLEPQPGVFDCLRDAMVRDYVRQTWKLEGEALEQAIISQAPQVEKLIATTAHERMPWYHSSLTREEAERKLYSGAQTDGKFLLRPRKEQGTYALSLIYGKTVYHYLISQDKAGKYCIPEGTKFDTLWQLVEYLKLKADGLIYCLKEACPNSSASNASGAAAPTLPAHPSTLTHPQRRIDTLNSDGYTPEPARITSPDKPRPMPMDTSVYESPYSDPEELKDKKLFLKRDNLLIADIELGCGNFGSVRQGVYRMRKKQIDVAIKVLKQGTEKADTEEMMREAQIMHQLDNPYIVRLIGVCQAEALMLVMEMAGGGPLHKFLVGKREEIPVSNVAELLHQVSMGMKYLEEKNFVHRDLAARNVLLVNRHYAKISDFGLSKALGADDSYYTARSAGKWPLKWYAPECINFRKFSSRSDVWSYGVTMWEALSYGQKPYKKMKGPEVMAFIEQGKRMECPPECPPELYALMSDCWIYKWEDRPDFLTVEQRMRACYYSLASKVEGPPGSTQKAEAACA
The note with it: at 0.1 µM.

Assay [5] addresses T2, Tyrosine-protein kinase ZAP-70 (Homo sapiens). The note with it: at 1 µM.
Assay [6] concerns the target Serine/threonine-protein kinase B-raf (Homo sapiens) (UniProt P15056). The note with it: at 0.1 µM.
Assay [7] shares this target. Conditions: at 1 µM.
For assay [8], the system named is Serine/threonine-protein kinase B-raf (Homo sapiens), P15056 [V600E]. The note with it: at 0.1 µM.
Chain of Serine/threonine-protein kinase B-raf (Homo sapiens), P15056 [V600E] (P15056 whole entry V600E): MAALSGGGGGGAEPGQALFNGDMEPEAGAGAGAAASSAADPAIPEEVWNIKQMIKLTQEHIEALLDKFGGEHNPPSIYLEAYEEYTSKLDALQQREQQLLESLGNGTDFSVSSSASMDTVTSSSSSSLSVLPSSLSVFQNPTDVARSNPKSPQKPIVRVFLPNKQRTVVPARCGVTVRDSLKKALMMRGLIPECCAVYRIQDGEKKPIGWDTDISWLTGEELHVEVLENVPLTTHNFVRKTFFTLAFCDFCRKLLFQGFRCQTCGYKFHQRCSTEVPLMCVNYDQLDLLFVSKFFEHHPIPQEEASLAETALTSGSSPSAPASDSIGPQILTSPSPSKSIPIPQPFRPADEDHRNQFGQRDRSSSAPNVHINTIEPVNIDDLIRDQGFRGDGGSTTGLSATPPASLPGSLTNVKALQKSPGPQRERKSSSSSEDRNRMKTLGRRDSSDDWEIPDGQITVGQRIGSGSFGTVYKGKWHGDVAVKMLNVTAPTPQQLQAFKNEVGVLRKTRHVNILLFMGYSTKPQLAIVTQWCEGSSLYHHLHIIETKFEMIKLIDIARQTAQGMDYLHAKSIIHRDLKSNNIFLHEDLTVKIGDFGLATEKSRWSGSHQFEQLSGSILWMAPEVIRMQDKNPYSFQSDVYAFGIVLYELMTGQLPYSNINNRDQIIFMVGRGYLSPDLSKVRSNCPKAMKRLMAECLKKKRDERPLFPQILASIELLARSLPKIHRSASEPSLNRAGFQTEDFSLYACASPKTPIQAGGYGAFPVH
Assay [9] shares this test system. Conditions: at 1 µM.
In assay [10] the target is RAF proto-oncogene serine/threonine-protein kinase (Homo sapiens) (UniProt P04049). The note with it: at 0.1 µM.
Chain of RAF proto-oncogene serine/threonine-protein kinase (Homo sapiens) (P04049 whole entry): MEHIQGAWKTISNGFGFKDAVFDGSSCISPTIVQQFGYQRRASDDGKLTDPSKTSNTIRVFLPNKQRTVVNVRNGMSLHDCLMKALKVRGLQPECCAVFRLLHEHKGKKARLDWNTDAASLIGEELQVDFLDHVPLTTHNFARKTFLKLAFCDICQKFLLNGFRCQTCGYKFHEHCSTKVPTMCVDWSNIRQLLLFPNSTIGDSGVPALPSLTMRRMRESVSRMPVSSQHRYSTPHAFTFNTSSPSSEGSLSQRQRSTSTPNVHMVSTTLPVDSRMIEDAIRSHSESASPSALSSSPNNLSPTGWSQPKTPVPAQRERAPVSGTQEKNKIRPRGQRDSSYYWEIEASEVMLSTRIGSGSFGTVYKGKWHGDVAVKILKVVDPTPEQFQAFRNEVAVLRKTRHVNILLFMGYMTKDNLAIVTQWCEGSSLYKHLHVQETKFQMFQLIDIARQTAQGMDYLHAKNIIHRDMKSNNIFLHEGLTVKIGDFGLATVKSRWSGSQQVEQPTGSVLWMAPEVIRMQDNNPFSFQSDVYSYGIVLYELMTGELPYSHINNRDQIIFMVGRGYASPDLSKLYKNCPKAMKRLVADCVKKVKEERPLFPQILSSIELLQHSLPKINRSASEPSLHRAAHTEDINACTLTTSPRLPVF
Assay [11] shares this target. The note with it: at 1 µM.
Assay [12] has as its target T3, Interleukin-1 receptor-associated kinase 4 (Homo sapiens) (UniProt Q9NWZ3).
T3 sequence (whole entry): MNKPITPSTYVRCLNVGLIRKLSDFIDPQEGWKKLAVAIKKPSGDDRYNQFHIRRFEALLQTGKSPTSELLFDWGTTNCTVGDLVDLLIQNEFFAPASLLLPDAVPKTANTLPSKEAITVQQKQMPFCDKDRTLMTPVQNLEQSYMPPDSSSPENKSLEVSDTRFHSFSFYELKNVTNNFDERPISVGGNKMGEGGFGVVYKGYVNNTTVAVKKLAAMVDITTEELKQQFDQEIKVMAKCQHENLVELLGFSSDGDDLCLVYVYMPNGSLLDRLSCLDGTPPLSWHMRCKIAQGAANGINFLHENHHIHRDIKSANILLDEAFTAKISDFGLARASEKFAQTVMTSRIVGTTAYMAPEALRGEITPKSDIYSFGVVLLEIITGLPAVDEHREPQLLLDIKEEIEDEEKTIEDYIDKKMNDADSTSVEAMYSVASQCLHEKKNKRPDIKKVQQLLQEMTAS
The note with it: at 0.1 µM.

Assay [13] concerns the target T3, Interleukin-1 receptor-associated kinase 4 (Homo sapiens). The note with it: at 1 µM.
For assay [14], the target named is Leucine-rich repeat serine/threonine-protein kinase 2 (Homo sapiens) (UniProt Q5S007). The note with it: at 0.1 µM.
Chain of Leucine-rich repeat serine/threonine-protein kinase 2 (Homo sapiens) (Q5S007 whole entry): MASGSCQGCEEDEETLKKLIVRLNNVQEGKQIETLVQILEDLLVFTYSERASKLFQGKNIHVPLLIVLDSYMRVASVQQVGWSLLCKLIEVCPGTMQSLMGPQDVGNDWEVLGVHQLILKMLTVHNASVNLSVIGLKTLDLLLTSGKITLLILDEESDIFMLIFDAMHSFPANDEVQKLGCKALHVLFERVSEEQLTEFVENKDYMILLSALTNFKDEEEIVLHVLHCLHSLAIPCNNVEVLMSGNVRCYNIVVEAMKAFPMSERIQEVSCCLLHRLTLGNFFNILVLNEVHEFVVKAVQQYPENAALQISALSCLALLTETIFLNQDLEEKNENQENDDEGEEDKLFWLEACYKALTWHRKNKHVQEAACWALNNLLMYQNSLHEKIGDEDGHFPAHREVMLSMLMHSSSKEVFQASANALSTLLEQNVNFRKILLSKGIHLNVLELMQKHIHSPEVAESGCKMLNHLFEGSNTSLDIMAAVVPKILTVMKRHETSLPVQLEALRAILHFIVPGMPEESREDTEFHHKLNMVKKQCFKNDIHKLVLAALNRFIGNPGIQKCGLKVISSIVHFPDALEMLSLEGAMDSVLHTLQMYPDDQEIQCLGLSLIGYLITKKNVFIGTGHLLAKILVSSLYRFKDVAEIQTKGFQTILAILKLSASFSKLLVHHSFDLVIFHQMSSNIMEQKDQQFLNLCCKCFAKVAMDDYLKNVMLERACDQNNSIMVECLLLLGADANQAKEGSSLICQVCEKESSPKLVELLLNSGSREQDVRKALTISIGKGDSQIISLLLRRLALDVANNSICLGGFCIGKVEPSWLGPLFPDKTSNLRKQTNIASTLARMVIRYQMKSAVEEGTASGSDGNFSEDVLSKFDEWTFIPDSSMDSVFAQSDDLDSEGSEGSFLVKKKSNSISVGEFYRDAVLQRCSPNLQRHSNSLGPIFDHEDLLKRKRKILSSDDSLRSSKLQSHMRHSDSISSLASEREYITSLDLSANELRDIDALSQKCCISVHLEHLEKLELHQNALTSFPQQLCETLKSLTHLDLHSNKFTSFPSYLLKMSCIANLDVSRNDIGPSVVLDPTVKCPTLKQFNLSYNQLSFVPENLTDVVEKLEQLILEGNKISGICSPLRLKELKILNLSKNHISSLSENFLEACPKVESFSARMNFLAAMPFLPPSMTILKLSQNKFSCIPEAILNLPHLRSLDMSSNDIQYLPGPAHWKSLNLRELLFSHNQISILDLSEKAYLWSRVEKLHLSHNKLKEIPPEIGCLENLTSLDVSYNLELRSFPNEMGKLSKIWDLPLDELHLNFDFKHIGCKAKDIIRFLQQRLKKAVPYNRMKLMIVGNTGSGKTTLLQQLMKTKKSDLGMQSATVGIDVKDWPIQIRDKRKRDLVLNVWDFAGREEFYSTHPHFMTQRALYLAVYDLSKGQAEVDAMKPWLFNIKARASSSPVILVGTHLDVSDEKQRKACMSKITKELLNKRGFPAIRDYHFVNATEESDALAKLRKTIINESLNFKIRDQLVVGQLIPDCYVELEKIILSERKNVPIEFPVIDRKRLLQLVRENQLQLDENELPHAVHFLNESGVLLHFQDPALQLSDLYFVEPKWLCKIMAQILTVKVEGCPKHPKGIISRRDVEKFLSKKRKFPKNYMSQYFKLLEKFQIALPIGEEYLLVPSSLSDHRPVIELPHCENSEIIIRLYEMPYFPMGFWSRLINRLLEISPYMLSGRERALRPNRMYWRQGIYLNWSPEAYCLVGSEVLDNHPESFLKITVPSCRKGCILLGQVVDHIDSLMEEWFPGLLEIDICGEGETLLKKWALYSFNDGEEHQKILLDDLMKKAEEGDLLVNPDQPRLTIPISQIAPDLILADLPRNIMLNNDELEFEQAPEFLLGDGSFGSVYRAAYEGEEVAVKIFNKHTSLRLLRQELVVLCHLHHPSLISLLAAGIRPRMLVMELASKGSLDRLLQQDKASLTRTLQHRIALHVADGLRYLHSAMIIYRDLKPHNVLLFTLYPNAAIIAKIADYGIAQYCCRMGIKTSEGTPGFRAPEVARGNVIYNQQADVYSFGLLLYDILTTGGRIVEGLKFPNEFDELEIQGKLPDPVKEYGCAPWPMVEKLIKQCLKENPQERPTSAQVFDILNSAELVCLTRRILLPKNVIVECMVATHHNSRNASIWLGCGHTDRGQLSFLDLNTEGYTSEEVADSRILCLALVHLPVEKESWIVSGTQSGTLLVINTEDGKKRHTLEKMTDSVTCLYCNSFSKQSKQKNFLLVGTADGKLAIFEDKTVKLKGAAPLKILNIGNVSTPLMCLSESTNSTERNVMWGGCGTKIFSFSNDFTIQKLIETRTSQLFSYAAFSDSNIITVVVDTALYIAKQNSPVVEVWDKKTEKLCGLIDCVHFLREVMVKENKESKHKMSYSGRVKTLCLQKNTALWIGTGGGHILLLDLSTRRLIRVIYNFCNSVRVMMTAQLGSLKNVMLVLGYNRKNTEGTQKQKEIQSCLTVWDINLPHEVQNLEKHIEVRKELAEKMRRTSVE
For assay [15] the target is unchanged. The note with it: at 1 µM.
Assay [16] relates to Leucine-rich repeat serine/threonine-protein kinase 2 (Homo sapiens), Q5S007 [G2019S]. Conditions: at 0.1 µM.
Chain of Leucine-rich repeat serine/threonine-protein kinase 2 (Homo sapiens), Q5S007 [G2019S] (Q5S007 whole entry G2019S): as the sequence (Q5S007 whole entry) above, with G2019S counted along it
The test system is the same in assay [17]. Conditions: at 1 µM.

Chain of Tyrosine-protein kinase Yes (Homo sapiens) (P07947 2-543 limits assumed): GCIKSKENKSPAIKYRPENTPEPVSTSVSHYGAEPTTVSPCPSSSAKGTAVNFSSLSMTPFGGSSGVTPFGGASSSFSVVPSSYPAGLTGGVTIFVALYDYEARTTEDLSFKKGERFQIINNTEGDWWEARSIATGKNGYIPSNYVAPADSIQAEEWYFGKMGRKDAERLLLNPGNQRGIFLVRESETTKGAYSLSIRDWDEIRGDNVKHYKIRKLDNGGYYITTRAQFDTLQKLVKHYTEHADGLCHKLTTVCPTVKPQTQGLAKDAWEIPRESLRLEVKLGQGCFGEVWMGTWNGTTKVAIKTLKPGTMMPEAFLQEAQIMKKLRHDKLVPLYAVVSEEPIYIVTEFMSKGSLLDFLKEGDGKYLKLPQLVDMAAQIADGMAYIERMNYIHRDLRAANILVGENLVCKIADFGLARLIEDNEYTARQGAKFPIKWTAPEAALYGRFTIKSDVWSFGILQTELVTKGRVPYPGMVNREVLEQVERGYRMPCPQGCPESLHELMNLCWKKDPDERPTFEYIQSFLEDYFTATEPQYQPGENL
Chain of Serine/threonine-protein kinase B-raf (Homo sapiens) (P15056 whole entry): as the sequence (P15056 whole entry V600E) above, with E600V counted along it

Consider `FC(F)(F)c1cccc(Nc2nccc(-c3cnn4nc(-c5ccccc5)ccc34)n2)c1`, for which the inhibition in assay [1] stood at 0.62%; in [2] it was 2.51%; in [3], 24.8%; in [4] it was 0.98%; in assay [5], 2.56%; in assay [6], 3.36%. In addition, the inhibition in assay [7] was 4.64%; in assay [8] it was 2.72%; in [9] it was 4.02%; in assay [10] it was -0.56%; in assay [11] it was -0.15%; in [12] it was 0.01%. Moreover, the inhibition is 0.27% in [13]; 2% in assay [14]; -0.41% in assay [15]; 2.35% in [16]; 4.67% in assay [17].
With `NC(=O)c1cc(-c2ccc(F)cc2)cc(-c2ccncc2)c1N`, the inhibition came to 3.84% in [1]; 3.3% in assay [2]; 8.03% in assay [3]; 3.36% in assay [4]; 4.08% in assay [5]; 6.39% in assay [6]. The inhibition stood at 7.79% in [7]; 7.49% in [8]; 7.36% in assay [9]; 0.54% in assay [10]; 8.69% in assay [11]; 2.99% in assay [12]. For the same molecule, the inhibition amounted to 1.61% in [13]; 0.64% in assay [14]; 0.67% in [15]; 0.41% in [16]; 0.77% in assay [17].
As to `C#Cc1cccc(Nc2ncnc3ccc(OCCCCNCCS(C)(=O)=O)cc23)c1`, the inhibition was 8.46% in assay [1]; 4.13% in assay [2]; 12.3% in [3]; -1.39% in assay [4]; -2.29% in assay [5]; 8.08% in assay [6]. Besides, the inhibition in assay [7] was 6.4%; in assay [8], 8.35%; in assay [9], 5.48%; in [10], -5.79%; in [11] it was -0.78%; in [12] it was 4.25%. Besides, the inhibition is 2.41% in assay [13]; -4.32% in [14]; 1.7% in assay [15]; -0.62% in [16]; 5.54% in assay [17].
Consider `Fc1ccc(-c2ncn(C3CCNCC3)c2-c2ccnc(Oc3ccc(Oc4ccccc4)cc3)n2)cc1`, for which the inhibition in assay [1] came out at 2.08%; in [2], 0.21%; in assay [3] it was 4.26%; in [4] it was 0.95%; in [5], 0.36%; in [6], 6.4%. In addition, the inhibition came out at 11.6% in assay [7]; 4.03% in assay [8]; 8.67% in assay [9]; 1.44% in assay [10]; 0.47% in [11]; 1.5% in assay [12]. The inhibition in assay [13] was 1.78%; in assay [14] it was 0.62%; in [15], 5.34%; in [16], 5.08%; in [17], 8.01%.
As to `c1ccc(-c2n[nH]cc2-c2ccnc(-c3ccc(OCCN4CCOCC4)cc3)c2)nc1`, the inhibition in assay [1] was -0.82%; in assay [2], -1.99%; in [3], 2.34%; in assay [4], 5%; in assay [5], 0.13%; in assay [6] it was -2.91%. Further, the inhibition in assay [7] is -2.83%; in [8], -4.04%; in assay [9] it was -1.12%; in [10], -0.28%; in [11], 0.21%; in assay [12], 2.23%. Moreover, the inhibition was 0.43% in assay [13]; 11% in [14]; 8.18% in assay [15]; 6.06% in assay [16]; 13.7% in assay [17].
With `CCS(=O)(=O)c1ccc(OC)c(Nc2ncc(-c3ccccc3Cl)o2)c1`, the inhibition is 42.6% in assay [1]; 8.95% in [2]; 39.3% in [3]; 2.78% in assay [4]; -0.17% in assay [5]; 0.55% in [6]. Also, the inhibition in assay [7] was 0.2%; in assay [8], 0.25%; in assay [9], 0.86%; in [10] it was 0.78%; in assay [11], -2.68%; in assay [12], -1.05%. Further, the inhibition in assay [13] stood at 3.5%; in assay [14], 2.06%; in assay [15], 10.3%; in [16], 1.06%; in assay [17] it was 13.4%.
`c1ccc(Oc2ccc(Nc3ncc(-c4ccccc4)o3)cc2)cc1`: the inhibition in assay [1] was 1.97%; in assay [2], 0.58%; in assay [3], -0.25%; in [4], 1.43%; in assay [5] it was 0.91%; in assay [6] it was 1.29%. Besides, the inhibition in assay [7] came out at 1.47%; in assay [8], 2.23%; in assay [9], 1.97%; in assay [10], 0.01%; in assay [11], 1.5%; in assay [12], 1.75%. The inhibition in assay [13] was 0.97%; in [14] it was 1.55%; in [15] it was 3.95%; in assay [16], 4.15%; in [17], 6.81%.
